# Laboratory results: PubChem BioAssay (Tox21)
# Where “and” joins values, the source holds several entries; their conditions need not be identical. Equal values may be shown once. Inconclusive results are not listed. Entries that show only a call come without a potency. Some structures have more than one record in an assay (separate samples or runs), and their calls can disagree. Calls of active or inactive are those of the source. Unless noted, the call rests on the fitted dose curve; in most records, active means well fitted curve in the direction sought with a large enough effect in the repeat runs; inconclusive means weak or mixed curves; inactive means no such curve, though single readings can be large; an effect the other way counts as inactive or inconclusive.
# Legend:
# [1] = qHTS assay to identify small molecule antagonists of the androgen receptor (AR) signaling pathway using the MDA cell line in the presence of 0.5 nM R1881 - cell viability counter screen (AID 1259242); further: nearly all actives have a fitted effect of over 45% in size; further: potency means the concentration at half of the fitted maximal effect
# How it was run: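 qHTS format. MDA-kb2 (MMTV-luc, AR/GR responsive) + cpd + 0.5 nM R1881 final, 16 hr 37C/0% CO2 → CellTiter-Fluor 30 min → fluorescence intensity.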
# [2] = target: Estrogen receptor (Homo sapiens) (UniProt P03372); test: qHTS assay to identify small molecule antagonists of the estrogen receptor alpha (ER-alpha) signaling pathway using the BG1 cell line in the presence of 0.1 nM 17-beta-estradiol (AID 1259244); further: nearly all actives have a fitted effect of over 50% in size; further: potency means the concentration at half of the fitted maximal effect
# Estrogen receptor (Homo sapiens), sequence (P03372 whole entry, looked up): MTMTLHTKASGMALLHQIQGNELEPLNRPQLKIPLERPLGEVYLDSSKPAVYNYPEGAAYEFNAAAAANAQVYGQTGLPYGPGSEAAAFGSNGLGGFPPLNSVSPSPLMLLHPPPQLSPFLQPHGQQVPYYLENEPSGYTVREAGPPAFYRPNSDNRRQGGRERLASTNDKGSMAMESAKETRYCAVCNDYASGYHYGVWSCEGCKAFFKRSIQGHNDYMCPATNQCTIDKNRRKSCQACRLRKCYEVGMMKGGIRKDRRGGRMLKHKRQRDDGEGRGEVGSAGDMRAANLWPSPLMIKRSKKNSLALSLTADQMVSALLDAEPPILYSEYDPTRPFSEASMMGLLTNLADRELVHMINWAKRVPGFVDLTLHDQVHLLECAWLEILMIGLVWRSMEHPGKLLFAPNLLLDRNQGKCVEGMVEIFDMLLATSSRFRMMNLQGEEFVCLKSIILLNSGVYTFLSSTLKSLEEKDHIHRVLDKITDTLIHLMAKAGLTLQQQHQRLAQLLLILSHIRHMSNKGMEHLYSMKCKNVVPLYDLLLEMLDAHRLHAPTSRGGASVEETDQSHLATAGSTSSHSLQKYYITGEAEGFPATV
# How it was run: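 Reporter is a stably transfected luciferase under four estrogen responsive elements in VM7Luc4E2 cells expressing native full-length ER-alpha; inhibition of 0.1 nM (final) 17beta-estradiol-driven signal over 22 h is read by luminescence.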
# [3] = qHTS assay to identify small molecule phospholipidosis (PLD) inducers (AID 1259344; active means well fitted curve in the direction sought with a large enough effect; an effect the other way counts as inactive or inconclusive)
# How it was run: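 Accumulated phospholipid, stained red by LipidTOX during 24 h compound treatment of HepG2 cells at 37 C, is quantified from images as pit number and intensity, normalised per cell using Hoechst-stained nuclei.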
# [4] = qHTS assay to identify small molecule HDAC inhibitors (AID 1259364); further: potency means the concentration at half of the fitted maximal effect;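 further: wild-type HCT-116 cells with endogenous class I/II HDAC activity; nearly all actives have a fitted effect of over 45% in size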
# How it was run: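 Quantitative high-throughput format: overnight-seeded HCT-116 cells got compounds for 2 hr at 37C; HDAC-Glo I/II reagent added, 30 min RT, luminescence measured.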
# [5] = qHTS assay to identify small molecule HDAC inhibitors - cell viability counter screen (AID 1259365); further: nearly all actives have a fitted effect of over 50% in size; further: potency means the concentration at half of the fitted maximal effect
# How it was run: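 Counter screen in wild-type HCT-116 cells: compounds dissolved in DMSO are pin-transferred onto overnight-plated cells and left 2hr at 37C. ATP-based CellTiter-Glo luminescence then measures viable cells.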
# [6] = qHTS assay to identify small molecule agonists of the sonic hedgehog signaling (Shh) pathway - cell viability counter screen (AID 1259366); further: nearly all actives have a fitted effect of over 50% in size; further: potency means the concentration at half of the fitted maximal effect
# How it was run: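 Cells are plated at 2,000 per well and left 4hr at 37C, 5% CO2 before compound addition. After 23hr of treatment, CellTiter-Fluor reagent is added for 1hr at 37C and fluorescence is measured.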
# [7] = qHTS assay to identify small molecule antagonists of the sonic hedgehog signaling (Shh) pathway - cell viability counter screen (AID 1259367); further: nearly all actives have a fitted effect of over 55% in size; further: potency means the concentration at half of the fitted maximal effect
# How it was run: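 CellTiter-Fluor signal in conditioned medium-stimulated 3T3 Gli1-Luc cells, 23 hr compound exposure, 37C.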
# [8] = qHTS assay to identify small molecule agonists of the sonic hedgehog signaling (Shh) pathway (AID 1259368; calls by dose curve; further: nearly all actives have a fitted effect of over 15% in size; further: potency means the concentration at half of the fitted maximal effect)
# How it was run: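 Quantitative high-throughput format using a Gli1-driven firefly luciferase reporter line derived from NIH/3T3 cells. After a 24 hr compound treatment at 37 C and 5% CO2, luminescence reported Gli1 response element activity.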
# [9] = qHTS assay to identify small molecule antagonists of the sonic hedgehog signaling (Shh) pathway (AID 1259369; calls by dose curve; further: nearly all actives have a fitted effect of over 45% in size; further: potency means the concentration at half of the fitted maximal effect)
# How it was run: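 Stable Gli1-Luc reporter NIH/3T3 clone; quantitative HTS in stimulated mode with conditioned medium. Luminescence measured after 24hr compound treatment at 37 C.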
# [10] = target: Estrogen receptor beta (Homo sapiens) (UniProt Q92731); test: qHTS assay to identify small molecule antagonists of the estrogen receptor beta (ER-beta) signaling pathway (AID 1259378; active means well fitted inhibition curve with a large enough effect in the signal ratio in the repeat runs, not every such curve was filed as active; the % refers to the signal ratio; further: potency means the concentration at half of the fitted maximal effect)
# Estrogen receptor beta (Homo sapiens), sequence (Q92731 whole entry, looked up, the tested form may be a part): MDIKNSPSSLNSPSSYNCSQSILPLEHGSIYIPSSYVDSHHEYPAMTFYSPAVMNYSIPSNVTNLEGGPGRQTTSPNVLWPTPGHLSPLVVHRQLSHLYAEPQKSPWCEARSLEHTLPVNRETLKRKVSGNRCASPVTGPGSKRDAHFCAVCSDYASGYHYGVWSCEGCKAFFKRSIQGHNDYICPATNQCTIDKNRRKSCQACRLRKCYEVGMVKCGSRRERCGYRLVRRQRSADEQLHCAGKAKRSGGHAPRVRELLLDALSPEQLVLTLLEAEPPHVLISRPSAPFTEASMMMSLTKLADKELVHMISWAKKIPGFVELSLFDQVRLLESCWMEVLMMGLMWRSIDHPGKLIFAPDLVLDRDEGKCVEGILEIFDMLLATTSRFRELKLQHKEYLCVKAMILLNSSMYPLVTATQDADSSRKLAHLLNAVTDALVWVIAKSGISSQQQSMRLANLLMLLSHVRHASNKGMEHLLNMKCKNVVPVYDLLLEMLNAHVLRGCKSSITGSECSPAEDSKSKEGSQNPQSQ
# How it was run: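 Antagonist mode: compounds added to beta-lactamase reporter HEK293T ER-beta-UAS cells stimulated with E2 (1nM final), 16 hr at 37C. LiveBLAzer B/G FRET substrate, 2 hours room temperature, fluorescence read-out.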
# [11] = qHTS assay to identify small molecule agonists of the androgen receptor (AR) signaling pathway in the presence of an antagonist - cell viability counter screen (AID 1259379); further: nearly all actives have a fitted effect of over 25% in size; further: potency means the concentration at half of the fitted maximal effect
# How it was run: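 Nilutamide-containing (3.0uM final) MDA-kb2 cultures, 3,000 cells/well, were treated with compounds across 15 concentrations. After 16 hr at 37C with no CO2, cell viability was determined by CellTiter-Fluor fluorescence in the luciferase assay wells.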
# [12] = target: Estrogen receptor (Homo sapiens) (UniProt P03372); test: qHTS assay to identify small molecule agonists of the estrogen receptor alpha (ER-alpha) signaling pathway in the presence of an antagonist (AID 1259383; calls by dose curve; further: nearly all actives have a fitted effect of over 15% in size; further: potency means the concentration at half of the fitted maximal effect; on activation: top concentration of the series differs between compounds)
# How it was run: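 Readout was ERE-driven luciferase luminescence in VM7Luc4E2 cells, which express full-length ER-alpha endogenously. Compounds were tested at 15 concentrations for 22hr alongside 10.0nM ICI-182,780 (final concentration).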
# [13] = qHTS assay to identify small molecule antagonists of the estrogen receptor alpha (ER-alpha) signaling pathway using the BG1 cell line in the presence of 0.1 nM 17-beta-estradiol - cell viability counter screen (AID 1259241); further: nearly all actives have a fitted effect of over 40% in size; further: potency means the concentration at half of the fitted maximal effect
# How it was run: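 Cells were plated and left 24 hr, compounds in DMSO were pinned in, 17beta-estradiol was added to 0.1 nM final, and after 22 hr CellTiter-Fluor reagent was added for 30 min before fluorescence was read.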
# [14] = target: Androgen receptor (Homo sapiens) (UniProt P10275); test: qHTS assay to identify small molecule antagonists of the androgen receptor (AR) signaling pathway using the MDA cell line in the presence of 0.5 nM R1881 (AID 1259243); further: nearly all actives have a fitted effect of over 50% in size; further: potency means the concentration at half of the fitted maximal effect
# Androgen receptor (Homo sapiens), sequence (P10275 whole entry, looked up): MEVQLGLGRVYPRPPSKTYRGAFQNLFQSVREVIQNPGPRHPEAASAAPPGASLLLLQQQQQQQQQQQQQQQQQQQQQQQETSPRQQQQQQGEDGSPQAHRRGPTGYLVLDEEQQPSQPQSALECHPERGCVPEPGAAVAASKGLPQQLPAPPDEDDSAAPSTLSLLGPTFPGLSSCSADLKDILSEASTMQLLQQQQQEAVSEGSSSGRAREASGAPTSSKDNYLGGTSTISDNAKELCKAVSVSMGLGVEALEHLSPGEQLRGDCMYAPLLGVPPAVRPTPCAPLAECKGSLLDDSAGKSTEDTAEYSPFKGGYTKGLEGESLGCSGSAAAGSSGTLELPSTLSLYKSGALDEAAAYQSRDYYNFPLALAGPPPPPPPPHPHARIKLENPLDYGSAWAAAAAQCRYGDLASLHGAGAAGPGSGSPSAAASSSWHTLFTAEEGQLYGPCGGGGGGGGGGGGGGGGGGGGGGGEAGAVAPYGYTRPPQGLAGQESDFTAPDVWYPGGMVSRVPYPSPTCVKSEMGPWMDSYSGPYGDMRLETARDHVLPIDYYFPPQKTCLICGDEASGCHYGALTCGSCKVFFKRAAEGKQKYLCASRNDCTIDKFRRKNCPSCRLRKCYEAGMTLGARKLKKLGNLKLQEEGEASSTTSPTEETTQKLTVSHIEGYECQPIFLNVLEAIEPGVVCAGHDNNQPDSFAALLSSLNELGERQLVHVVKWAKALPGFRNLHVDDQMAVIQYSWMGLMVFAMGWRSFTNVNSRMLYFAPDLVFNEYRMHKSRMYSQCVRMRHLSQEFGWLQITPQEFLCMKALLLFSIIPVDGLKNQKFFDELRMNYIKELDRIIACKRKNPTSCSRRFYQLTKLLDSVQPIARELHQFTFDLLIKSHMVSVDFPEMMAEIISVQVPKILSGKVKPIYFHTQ
# How it was run: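 Antagonist mode quantitative HTS in MDA-kb2 MMTV-luciferase cells, agonist R1881 at 0.5 nM final, 16 hr exposure at 37C and 0% CO2, luminescent detection.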
# [15] = target: Estrogen receptor beta (Homo sapiens) (UniProt Q92731); test: qHTS assay to identify small molecule agonists of the estrogen receptor beta (ER-beta) signaling pathway (AID 1259377; active means well fitted activation curve with a large enough effect in the signal ratio in the repeat runs, not every such curve was filed as active; the % refers to the signal ratio; further: potency means the concentration at half of the fitted maximal effect)
# How it was run: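 Agonist mode cell assay in GripTite HEK293T cells expressing an ER-beta fusion that drives beta-lactamase from an Upstream Activator Sequence; 16 hr compound exposure at 37C, then 2 h LiveBLAzer B/G FRET substrate at room temperature, fluorescence read-out.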
# [16] = qHTS assay to identify small molecule agonists of the estrogen receptor beta (ER-beta) signaling pathway - cell viability counter screen (AID 1259380); further: nearly all actives have a fitted effect of over 30% in size; further: potency means the concentration at half of the fitted maximal effect
# How it was run: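 Steps: plate ER-beta-UAS-bla HEK293T cells, rest 6 hr; add compounds in DMSO; incubate 16 hr at 37C, 5% CO2; add FRET substrate 2 hr; add CellTiter-Glo, wait 30 min at room temperature; read luminescence.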
# [17] = target: Androgen receptor (Homo sapiens) (UniProt P10275); test: qHTS assay to identify small molecule agonists of the androgen receptor (AR) signaling pathway in the presence of an antagonist (AID 1259381; calls by dose curve; further: nearly all actives have a fitted effect of over 15% in size)
# How it was run: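 Reporter-gene luminescence from MDA-kb2 cells exposed 16hr at 37C (0% CO2) to 15-point compound titrations with 3.0uM final nilutamide as AR antagonist.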
# [18] = qHTS assay to identify small molecule antagonists of the estrogen receptor beta (ER-beta) signaling pathway - cell viability counter screen (AID 1259382); further: nearly all actives have a fitted effect of over 55% in size; further: potency means the concentration at half of the fitted maximal effect
# How it was run: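 Viability is scored by CellTiter-Glo luminescence (30 min, room temperature) in ER-beta-UAS-bla HEK293T wells already read for reporter fluorescence. Compound exposure lasts 16 hr at 37C alongside 1nM 17-beta-estradiol in charcoal-stripped serum medium.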
# [19] = qHTS assay to identify small molecule agonists or antagonists of the thyroid stimulating hormone receptor (TSHR) signaling pathway - wild type cell line counter screen (AID 1259384; calls by dose curve)
# How it was run: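 Counter screen in untransfected Hek293: compounds (15-point titration, triplicate) plus phosphodiesterase inhibitor Ro20-1724 added after 18 h plating; 30 min RT. Intracellular cAMP via competitive d2/cryptate immunoassay, 1 h incubation.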
# [20] = target: Thyrotropin receptor (Homo sapiens) (UniProt P16473); test: qHTS assay to identify small molecule antagonists of the thyroid stimulating hormone receptor (TSHR) signaling pathway (AID 1259385; calls by dose curve; further: nearly all actives have a fitted effect of over 20% in size)
# Thyrotropin receptor (Homo sapiens), sequence (P16473 whole entry, looked up): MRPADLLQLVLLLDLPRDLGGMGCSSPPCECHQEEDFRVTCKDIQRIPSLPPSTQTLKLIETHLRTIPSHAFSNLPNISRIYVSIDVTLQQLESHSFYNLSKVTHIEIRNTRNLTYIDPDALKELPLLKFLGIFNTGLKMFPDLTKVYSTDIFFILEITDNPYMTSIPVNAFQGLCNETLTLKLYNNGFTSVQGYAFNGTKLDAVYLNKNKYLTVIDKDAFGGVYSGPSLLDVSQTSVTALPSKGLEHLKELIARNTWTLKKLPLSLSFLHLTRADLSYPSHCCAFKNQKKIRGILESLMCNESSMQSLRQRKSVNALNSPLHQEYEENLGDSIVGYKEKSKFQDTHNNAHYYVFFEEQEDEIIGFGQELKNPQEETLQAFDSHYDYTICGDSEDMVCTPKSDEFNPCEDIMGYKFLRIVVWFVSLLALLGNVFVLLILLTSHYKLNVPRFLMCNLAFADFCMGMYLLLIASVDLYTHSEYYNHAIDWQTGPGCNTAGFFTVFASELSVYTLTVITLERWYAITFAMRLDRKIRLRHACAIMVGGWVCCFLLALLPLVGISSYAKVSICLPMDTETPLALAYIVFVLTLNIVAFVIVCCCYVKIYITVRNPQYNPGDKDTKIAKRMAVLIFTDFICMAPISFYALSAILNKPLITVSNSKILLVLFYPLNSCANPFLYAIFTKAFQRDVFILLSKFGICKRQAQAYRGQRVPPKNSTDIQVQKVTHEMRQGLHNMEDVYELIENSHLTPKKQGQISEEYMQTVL
# How it was run: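 Antagonist mode: compound-treated TSHR-expressing HEK293 cells were stimulated with 1.5 ng/mL TSH (final) in presence of Ro20-1724 for 30 min at RT. HTRF cAMP detection after 1 h; each compound tested at 15 concentrations, triplicate.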
SMILES,Potency [1],Potency [2],Potency [3],Potency [4],Potency [5],Potency [6],Potency [7],Potency [8],Potency [9],Potency [10],Potency [11],Potency [12],Potency [13],Potency [14],Potency [15],Potency [16],outcome [17],Potency [18],outcome [19],Potency [20]
CC(CCc1ccccc1)NCC(O)c1ccc(O)c(C(N)=O)c1 (stereo not drawn),inactive,inactive,inactive,inactive,inactive,19.3 µM (active),17.2 µM (active),inactive,30.6 µM (active),inactive,inactive,inactive,–,–,–,–,–,–,–,–
CNc1ccc([N+](=O)[O-])cc1,–,inactive,–,inactive,inactive,19.4 µM (active),inactive,inactive,inactive,inactive,48.7 µM (active),inactive,43.4 µM (active),15.4 µM (active),inactive,inactive,inactive,inactive,inactive,inactive
CCCCCCCCCCCCCCCC[N+](C)(C)CC,–,27.4 µM (active) and 26.6 µM (active),inactive,inactive,inactive,68.8 µM (active),54.6 µM (active) and inactive,inactive,6.88 µM (active) and 15 nM (active),–,48.7 µM (active) and 18.8 µM (active),inactive,inactive,–,–,54.6 µM (active) and 11.9 µM (active),–,34.5 µM (active) and 23.7 µM (active),inactive,inactive
C#CC1(O)CC[C@H]2[C@@H]3CCC4=CCCC[C@@H]4[C@H]3CC[C@@]21C (stereo partly drawn),–,inactive,inactive,–,29.8 µM (active),26.6 µM (active),–,inactive,48.6 µM (active) and inactive,–,inactive,611 nM (active) and 473 nM (active),inactive,–,–,61.1 µM (active) and 29.8 µM (active),–,61.1 µM (active) and 26.6 µM (active),inactive,inactive
CC(=O)c1ccc(C(C)=O)cc1,inactive,–,–,inactive,inactive,inactive,inactive,inactive,–,inactive,inactive,–,–,inactive,–,inactive,inactive,inactive,inactive,inactive
CCC(C)[O-].CCC(C)[O-].CCOC(=O)/C=C(/C)[O-].[Al+3],inactive,–,–,inactive,inactive,–,inactive,inactive,inactive,–,inactive,–,–,–,–,inactive,–,inactive,inactive,inactive
Clc1nnc(Cl)c2ccccc12,–,inactive,–,inactive,inactive,inactive,inactive,inactive,–,–,15.3 µM (active),inactive,–,–,–,inactive,–,inactive,–,–
COC(=O)C1=C(C)NC(C)=C(C(=O)OCCN2CCN(C(c3ccccc3)c3ccccc3)CC2)C1c1cccc([N+](=O)[O-])c1 (stereo not drawn),inactive,–,inactive,inactive,inactive,inactive,inactive,inactive,–,–,–,inactive,–,–,inactive,–,–,inactive,inactive,–
Cc1cc(C(C#N)c2ccc(Cl)cc2)c(Cl)cc1NC(=O)c1cc(I)cc(I)c1O (stereo not drawn),inactive,–,inactive,inactive,inactive,inactive,inactive,inactive,26.6 µM (active),–,–,inactive,–,–,–,–,–,23.7 µM (active),–,–
Nc1ccc(NCCO)c([N+](=O)[O-])c1,–,–,–,inactive,inactive,–,–,inactive,inactive,inactive,48.6 µM (active),–,–,–,–,–,–,inactive,–,–
CC(C)=CCC1=C(O)c2ccccc2C(=O)C1=O,–,–,–,inactive,inactive,–,–,inactive,–,–,43 µM (active),inactive,–,inactive,inactive,1.53 µM (active),–,–,–,–
CC(C)(C)c1ccc(C(O)CCCN2CCC(C(O)(c3ccccc3)c3ccccc3)CC2)cc1 (stereo not drawn),16.8 µM (active),–,inactive,–,–,26.6 µM (active),inactive,inactive,–,–,23.7 µM (active),inactive,–,–,–,–,–,inactive,inactive,–
C=Cc1ccccc1C=C,inactive,inactive,–,–,inactive,inactive,–,inactive,inactive,inactive,inactive,inactive,–,–,inactive,inactive,–,inactive,inactive,inactive
CCN(CCN)c1cccc(C)c1,inactive,inactive,–,inactive,inactive,inactive,inactive,inactive,7.77 µM (active),–,inactive,inactive,–,–,–,–,–,–,inactive,inactive
O=S(=O)(O)c1ccccc1/C=C/c1ccc(-c2ccc(/C=C/c3ccccc3S(=O)(=O)O)cc2)cc1,inactive,inactive,–,–,inactive,–,–,inactive,inactive,–,–,inactive,–,–,–,inactive,–,inactive,inactive,–
Oc1ccccc1O,inactive,–,–,inactive,inactive,9.81 µM (active) and 15.4 µM (active),6.19 µM (active) and 15.4 µM (active),inactive,874 nM (active) and inactive,inactive,inactive,–,–,–,22 µM (active) and 24.3 µM (active),inactive,–,inactive,inactive,inactive
Cc1ccc(O)c(O)c1,inactive,–,–,inactive,–,21.1 µM (active),21.1 µM (active),inactive,5.29 µM (active),–,inactive,inactive,–,–,–,inactive,–,inactive,–,–
O=C(O)c1cc(N=Nc2ccc([N+](=O)[O-])cc2)ccc1O,–,inactive,–,0.848 µM (active),inactive,26.8 µM (active),30.1 µM (active),inactive,inactive,–,60 µM (active),inactive,–,–,–,–,–,–,inactive,inactive
Cc1nc2n(c(=O)c1CCN1CCC(c3noc4cc(F)ccc34)CC1)CCCC2,inactive,–,inactive,inactive,inactive,inactive,inactive,inactive,inactive,–,inactive,inactive,–,–,–,–,–,inactive,inactive,–
OC12N=C(c3ccccc3)SC1Cc1cc(Cl)ccc12 (stereo not drawn),inactive,inactive,–,–,inactive,inactive,inactive,2.73 µM (active),inactive,61.1 µM (active),–,1.93 µM (active),–,–,inactive,–,–,inactive,–,–
O=C1NC(=O)[C@@H]2CC=CC[C@H]12,inactive,–,–,–,inactive,inactive,inactive,inactive,inactive,inactive,inactive,–,–,–,inactive,–,–,–,inactive,inactive
COc1ccc(-c2coc3cc(O)ccc3c2=O)cc1,inactive,inactive,–,–,inactive,inactive,inactive,9.69 µM (active),–,–,inactive,1.09 µM (active),–,–,–,–,–,inactive,inactive,inactive
